In the supplement of paper PMC8975748:
Structures can show the parent of a compound that is named as a salt.

The compounds below were run on Saccharomyces cerevisiae BY4741 SeMeCo community (assay: z-score of subpopulation abundance vs DMSO median, subpopulation auxotrophic for L; higher = larger share of this subpopulation than in DMSO controls). Settings: 10 µM; 24 h; SM minimal medium; subpopulation (auxotrophy): L.
Method: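 Fluorescent four-plasmid SeMeCo (self-establishing metabolically cooperating S. cerevisiae BY4741 community; plasmids pH-mRuby2, pL-mWasabi, pU-eCFP, pM-TagRFP657) was grown 24 h in minimal SM medium with each Selleck FDA-approved drug at 10 µM in 384-well plates. Cells were fixed and imaged by high-content confocal microscopy. For each auxotrophic subpopulation (and the prototroph), a z-score gives the deviation from the DMSO vehicle-control population median.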

SMILES	z-score of subpopulation abundance
CN(C)C(=O)Oc1cccc([N+](C)(C)C)c1 [Neostigmine Bromide]	0.65
CC[C@@]1(O)C(=O)OCc2c1cc1n(c2=O)Cc2cc3ccccc3nc2-1 [Camptothecin]	-0.35
O=c1cccc2n1C[C@@H]1CNC[C@H]2C1 [Cytisine]	0.2
N[C@@H]1C[C@H]1c1ccccc1 [Tranylcypromine (2-PCPA) HCl]	-0.64
CCN(CC)CCOC(=O)C(O)(c1ccccc1)c1ccccc1 [Benactyzine hydrochloride]	0.45
C[N+]1(C)[C@@H]2C[C@@H](OC(=O)[C@H](CO)c3ccccc3)C[C@H]1[C@@H]1O[C@@H]12 [Methscopolamine]	0.57
CC(=O)OCC1=C(C(=O)O)N2C(=O)C(N)C2SC1 (stereo not given) [7-Aminocephalosporanic acid]	0.13
Nc1nc(N)nc(NC2CC2)n1 [Cyromazine]	0.49
CN(C)[C@@H]1C(=O)C(C(N)=O)=C(O)[C@@]2(O)C(=O)C3=C(O)c4c(O)cccc4[C@@](C)(O)[C@H]3[C@H](O)[C@@H]12 [Oxytetracycline (Terramycin)]	0.2
CC[C@H]1[C@@H]2C[C@H]3[C@@H]4N(C)c5ccccc5[C@]45C[C@@H]([C@@H]2[C@H]5O)N3[C@@H]1O [Ajmaline]	-0.67
COc1cc2c(cc1OC)C1CC(=O)C(CC(C)C)CN1CC2 (stereo not given) [Tetrabenazine (Xenazine)]	1.69
NCC(O)c1ccc(O)cc1 (racemic) [(+,-)-Octopamine HCl]	-0.17
CC[C@@H](C(N)=O)N1CCCC1=O [Levetiracetam]	0
COc1ccc(C=O)cc1 [p-Anisaldehyde]	-0.63
O=[N+]([O-])C(Br)(CO)CO [Bronopol]	-0.82
COc1ccc2c(c1)[C@]13CCCC[C@@H]1[C@H](C2)N(C)CC3 [Dextromethorphan hydrobromide hydrate]	0.57
Oc1cc(Cl)ccc1Oc1ccc(Cl)cc1Cl [Triclosan]	-0.94
CN(C)[C@@H]1C(=O)C(C(N)=O)=C(O)[C@@]2(O)C(=O)C3=C(O)c4c(O)ccc(Cl)c4[C@@](C)(O)[C@H]3C[C@@H]12 [Chlortetracycline HCl]	-0.76
C=CCN1C[C@H](C(=O)N(CCCN(C)C)C(=O)NCC)C[C@@H]2c3cccc4[nH]cc(c34)C[C@H]21 [Cabergoline]	0.36
CN1[C@@H]2C[C@@H](OC(=O)[C@H](CO)c3ccccc3)C[C@H]1[C@@H]1O[C@@H]12 [Scopolamine HBr]	-0.33

SMILES	z-score of subpopulation abundance
C=C(C)[C@H]1Cc2c(ccc3c2O[C@@H]2COc4cc(OC)c(OC)cc4[C@@H]2C3=O)O1 [Rotenone (Barbasco)]	0.46
CC(=O)O[C@H]1C[C@@H]2CC[C@@H]3[C@H](CC[C@@]4(C)[C@H]3C[C@H]([N+]3(C)CCCCC3)[C@@H]4OC(C)=O)[C@@]2(C)C[C@@H]1[N+]1(C)CCCCC1 [Pancuronium dibromide]	-0.47
CC1(C)SC2C(N)C(=O)N2C1C(=O)O (stereo not given) [6-Aminopenicillanic acid]	-0.39
CN[C@@H]1[C@@H](O)[C@@H](O[C@@H]2[C@@H](O)[C@H](O[C@H]3O[C@H](CN)CC[C@H]3N)[C@@H](N)C[C@H]2N)OC[C@]1(C)O.CN[C@@H]1[C@@H](O)[C@@H](O[C@@H]2[C@@H](O)[C@H](O[C@H]3O[C@H]([C@@H](C)N)CC[C@H]3N)[C@@H](N)C[C@H]2N)OC[C@]1(C)O.CN[C@@H]1[C@@H](O)[C@@H](O[C@@H]2[C@@H](O)[C@H](O[C@H]3O[C@H]([C@@H](C)NC)CC[C@H]3N)[C@@H](N)C[C@H]2N)OC[C@]1(C)O [Gentamicin Sulfate]	-0.91
C#C[C@]1(O)C=C[C@H]2[C@@H]3CCC4=CC(=O)CC[C@@H]4[C@H]3CC[C@@]21CC [Gestodene]	0.46
Cn1cc(C2=C(c3cn(C4CCN(Cc5ccccn5)CC4)c4ccccc34)C(=O)NC2=O)c2ccccc21	-1.15
C[C@H]1O[C@H](O[C@H]2[C@H](O)[C@@H](O)[C@@H](O)[C@H](O)[C@@H]2O)[C@@H](N)C[C@@H]1NC(=N)C(=O)O [Kasugamycin hydrochloride]	0.8
Cc1cc(O)ccc1Cl [Chlorocresol]	-0.62
COc1ccc2c3c([nH]c2c1)C(C)=NCC3 [Harmaline]	2.48
CCN(C)C(=O)Oc1cccc([C@H](C)N(C)C)c1 [Rivastigmine Tartrate]	1.02
CN[C@@H]1[C@@H](O)[C@@H](O[C@@H]2[C@@H](O)[C@H](O[C@H]3O[C@H]([C@@H](C)O)[C@@H](O)[C@H](O)[C@H]3N)[C@@H](N)C[C@H]2N)OC[C@]1(C)O [Geneticin (G418 Sulfate)]	0.54
COc1ccc2[nH]cc(CCN)c2c1 [5-Methoxytryptamine]	0.52
Oc1cccc2cccnc12 [8-Hydroxyquinoline]	-1.01
C=CN1CCCC1=O.II [Povidone iodine]	0.47
C[N+](C)(C)CCCCCCCCCC[N+](C)(C)C [Decamethonium Bromide]	-0.55
CCN1CC2(OC(=O)c3ccccc3NC(C)=O)CCC(OC)C34C1C(CC23)C1(O)CC(OC)C2CC4C1(O)C2OC (stereo not given) [Lappaconitine]	0.34
C=CC[C@]1(O)CC[C@H]2[C@@H]3CCC4=CC(=O)CCC4=C3C=C[C@@]21C [Altrenogest]	0.59
COc1ccc(C(CN(C)C)C2(O)CCCCC2)cc1 (stereo not given) [Venlafaxine]	-0.75
COc1ccc(C(CN(C)C)C2(O)CCCCC2)cc1 (stereo not given) [Venlafaxine HCl]	0.66
CCN(C)C(=O)Oc1cccc([C@H](C)N(C)C)c1 [Rivastigmine]	-0.94
